Assay results published in PubChem BioAssay (EPA / NIEHS).
Several values for one entry are separate records, joined by “and”; a condition that tells them apart may be missing. Equal entries are not always repeated. Activity calls are given as the source filed them. Rule for the calls: active = hit-call score of the fitted dose curve at least 0.9, where 1 is the maximum; inactive = score below 0.9.

Assay: BSK_hDFCGF_SRB: Viability Assessment in the BioMAP Diversity Plus: hDFCGF Assay (AID 2283061)
Conditions: primary human foreskin fibroblasts
Procedure: BSK_hDFCGF is a cell-based, multiplexed-readout assay that uses foreskin fibroblast, a human skin primary cell, with measurements taken at 24 hours after chemical dosing in a 96-well plate.BSK_hDFCGF_SRB is an assay component measured in the BSK_hDFCGF assay. It measures 0.1% sulforhodamine related to cell death using Sulforhodamine staining technology.Data from the assay component BSK_hDFCGF_SRB was analyzed into 1 assay endpoint. This assay endpoint, BSK_hDFCGF_SRB, was analyzed with bidirectional fitting relative to DMSO as the negative control and baseline of activity. Using a type of viability reporter, gain or loss-of-signal activity can be used to understand changes in the signaling. Furthermore, this assay endpoint can be referred to as a primary readout, because this assay has produced multiple assay endpoints where this one serves a signaling function. To generalize the intended target to other relatable targets, this assay endpoint is annotated to the cell morphology intended target family, where the subfamily is cell conformation.
The levels of cell surface (or secreted, indicated by the prefix "s") biomarker endpoints were measured by ELISA. Overt cytotoxicity to cells in confluent adherent cultures (all systems other than the BT system) was assessed by measuring total protein levels using sulforhodamine B (SRB) staining in parallel cultures at the time of biomarker measurements, indicated as SRB endpoints. For proliferation assays for adherent cell types, individual cell types are cultured at sub-confluence and relative cell numbers quantified by SRB staining at time points optimized for each system (48 h: 3C and CASM3C systems; 72 h: BT and HDF3CGF systems; 96 h: SAg system). SRB was performed by staining cells with 0.1% SRB after fixation with 10% TCA and reading wells at 560 nm.Viability and proliferation of PBMC (T cells) was quantified by Alamar Blue reduction for the SAg and BT systems. For PBMC viability (referred to as PBMC Cytotoxicity within the assay endpoint names), cells were plated (75,000/well in a 96-well plate) and then chemical samples added for 1 h before addition of activators, SEB and TSST-1 (20 ng/mL final concentration each). Cells were incubated for 90 h. Then, Alamar Blue (20 uL/well) (Invitrogen, Cat DAL1100) was added for 6 h, and the plates were read with a fluorescence microplate reader at 546/580 nm (excitation/emission). For PBMC proliferation, cells were plated and activated as above but incubated for only 16 h prior to addition of Alamar Blue. Plates were read after 6 h.
For `Oc1cccc2ccccc12`, the outcome was “inactive”.
In the case of `CC(C)C1OCCN1CCOC(=O)NCCCCCCNC(=O)OCCN1CCOC1C(C)C` (configuration not stated), the outcome is reported as “inactive”.
With `CN(C)CCC(c1ccc(Cl)cc1)c1ccccn1` (configuration not stated) the outcome was “inactive”.
With `O=C(C(=O)c1ccccc1)c1ccccc1` the outcome was “inactive”.
For `Cc1c(C(N)=O)cc([N+](=O)[O-])cc1[N+](=O)[O-]`, the outcome was “inactive”.
For `COc1cc(CNC(=O)CCCC/C=C/C(C)C)ccc1O`, the outcome was “inactive”.
With `Cc1cc(-n2nc3ccc(Cl)cc3n2)c(O)c(C(C)(C)C)c1` the outcome was “inactive”.
In the case of `COc1ccccc1Oc1c(NS(=O)(=O)c2ccc(C(C)(C)C)cc2)nc(-c2ncccn2)nc1OCCO`, the outcome is reported as “inactive”.
For `CCCCCCC(O)CCCCCCCCCCC(=O)OC` (configuration not stated), the outcome was “inactive”.
With `CCCCC(CC)COC(=O)C=Cc1ccc(OC)cc1` (configuration not stated) the outcome was “inactive”.
With `COC(=O)/C=C\C(=O)OC` the outcome was “inactive”.
In the case of `CCCCCCCCCCCCCCCCCC[N+](C)(C)C`, the AC50 is reported as 1.34 µM (active).
With `CCCCCCCCCCC1CO1` (configuration not stated) the AC50 was 27.6 µM (active).
With `O=[N+]([O-])c1cc(S(=O)(=O)Nc2ccccc2)ccc1Nc1ccccc1` the AC50 was 27.7 µM (active) and 29 µM (active).
In the case of `OC(C(F)(F)F)(C(F)(F)F)C(O)(C(F)(F)F)C(F)(F)F`, the outcome is reported as “inactive”.
With `CN(C)Cc1cc(C(C)(C)C)c(O)c(C(C)(C)C)c1` the outcome was “inactive”.
For `C1CN(CCOCCN2CCOCC2)CCO1`, the outcome was “inactive”.
In the case of `CCC(C)=NO`, the outcome is reported as “inactive”.
With `CCC[Si](OC(C)=O)(OC(C)=O)OC(C)=O` the outcome was “inactive”.
In the case of `CC[N+](CC)(CC(=O)Nc1c(C)cccc1C)Cc1ccccc1`, the outcome is reported as “inactive”.
In the case of `Sc1nc2ccccc2s1`, the outcome is reported as “inactive”.
In the case of `CC[N+](CC)(CC(=O)Nc1c(C)cccc1C)Cc1ccccc1` (tested in a mixture with another compound), the outcome is reported as “inactive”.
For `Cc1cccnc1`, the outcome was “inactive”.
In the case of `CC(C)CC(=O)CC(C)CC(C)C` (configuration not stated), the AC50 is reported as 34.7 µM (active).
For `CCCCCCCCCC/C=C/C1CC(=O)OC1=O` (configuration not stated), the outcome was “inactive”.
With `COc1ccc(C(=O)c2ccccc2O)c(O)c1` the outcome was “inactive”.
In the case of `CN(C)c1ccc(C(c2ccccc2)c2ccc(N(C)C)cc2)cc1`, the outcome is reported as “inactive”.
